Where “and” joins values, the source holds several entries; their conditions need not be identical. Equal values may be shown once. Results filed as inconclusive are left out. Unmarked numbers belong to inactive results. Calls of active or inactive are those of the source. Calls follow the shape of the dose curve; as a rule, active = well fitted curve in either direction with a large enough effect (not every such curve was filed as active); inconclusive = small, poorly fitted or top-dose-only effect, or another doubt; inactive = flat fitted curve, though single readings scatter.
% is scaled to controls: 0 for no effect and ±100 for the full control effect.

The first experiment is described as follows: NFAT Signaling Pathway (AID 444). To be noted: Jurkat NFAT-bla M1, carbachol, beta-lactamase ratio, 5 h; at 7.69 µM (top of the series). From the text:
NCGC Assay Overview: The nuclear factor of activated T cells (NFAT) family of transcription factors has been found primarily in most immune system cells and some other non-immune cells. NFAT plays the immunomodulatory role, primarily in T-cell activation and differentiation. NFAT target genes are also involved in the regulation of apoptosis and differentiation in non-immune cell types. The NFAT sequence was engineered to the upstream of the ?-lactamase reporter gene and transfected into Jurkat cells with co-transfection of muscarinic receptor1 [provided by Invitrogen Corp]. When an extracellular stimulus, such as carbachol, binds to the GPCR M1 receptor, it stimulates a signaling cascade that activates NFAT response element and ?-lactamase expression by phosphorylating the NFAT binding protein. This cell based ?-lactamase reporter gene assay can accurately monitor any changes occurring along the NFAT pathway, and can be used for screening small molecule inhibitor or activator upon activation by carbachol EC50 concentration. A small molecular library were screened in a titration series resulting in AC50s (can be either IC50s or EC50s).
NCGC Assay Protocol Summary: The cells were prepared in RPMI 1640 medium containing 0.1% dialyzed FBS and 25 mM HEPES at 1.6 x 10^6cell/ml. The assay was performed in 1536-well plate format as follows: 5 ul of cell preparation 23 nl of compounds 1ul of carbachol (final concentration 1 uM) Briefly centrifuge the plates and incubate at 37 °C for 5 hours 1 ul of CCF4 dye mixture Incubate the plates at RT for 1 hour Read the plate in EnVision plate reader (Ex= 405nm, and Em1=460nm and Em2=530nm). The %Activity was determined from the ratio of 460nm/530nm. Data normalization and AC50 calculations were accomplished using GeneData software.
Consider `NS(=O)(=O)c1ccc(C(=O)O)cc1`, for which the activity change, negative = inhibition was 7.39%.

Staying with this experiment, now noted: Jurkat NFAT-bla M1, carbachol, beta-lactamase ratio, 5 h; at 17.2 µM (top of the series).
As for `CN1C(C)(C)CCCC1(C)C`, the activity change, negative = inhibition is -4.12%.

Regarding `NS(=O)(=O)c1ccc(C(=O)O)cc1`, the activity change, negative = inhibition is 8.44%.

The same experiment, now with this note: Jurkat NFAT-bla M1, carbachol, beta-lactamase ratio, 5 h; at 17.2 µM (top of the series) unless noted.
Turning to `CC(=O)N[C@@H](CC(C)C)C(=O)O`, the activity change, negative = inhibition was 1.74%.

In the case of `O=C(O)c1ccccc1OP(=O)(O)O`, the activity change, negative = inhibition is -20.2%. Consider `Nc1ccc(S(=O)(=O)c2ccc(N)cc2)cc1`, for which the activity change, negative = inhibition was -0.066% and 13.8%. The same measure, in the same setting: to `COc1ccc(NS(=O)(=O)c2ccc(N)cc2)nn1` belongs -4.78% and 5.22%. As for `CC1CCc2cc(F)cc3c(=O)c(C(=O)O)cn1c23` (stereo not given), the activity change, negative = inhibition is 13.1%. `CC(=O)[C@@]1(O)CC[C@H]2[C@@H]3C[C@H](C)C4=CC(=O)C=C[C@]4(C)[C@@]3(F)[C@@H](O)C[C@@]21C`: the activity change, negative = inhibition was 9.08%. `CN/C(=C\[N+](=O)[O-])NCCSCc1csc(CN(C)C)n1`: the activity change, negative = inhibition was -2.1%.

As to `NC(=O)CC[C@@H](N)C(=O)O`, the activity change, negative = inhibition is 0.712% [at 38 µM]. Take `CCCCC1(COC(=O)CCC(=O)O)C(=O)N(c2ccccc2)N(c2ccccc2)C1=O`: the activity change, negative = inhibition is 11.7%.

With `O=C(O)COC(=O)Cc1ccccc1Nc1c(Cl)cccc1Cl`, the activity change, negative = inhibition is -7.48%. For `C[C@@H]1CCC[C@H](C)N1`, the activity change, negative = inhibition is -5.56%. For `CCS(=O)(=O)CCn1c([N+](=O)[O-])cnc1C`, the activity change, negative = inhibition is -9.1% and -28.6%.

`O=S1(=O)OC(c2ccc(O)cc2)(c2ccc(O)cc2)c2ccccc21`: the activity change, negative = inhibition was 14.9% [at 7.69 µM]. In the case of `CCc1cccc(CC)c1NC(=O)CN(CC(=O)O)CC(=O)O`, the activity change, negative = inhibition was -2.21%. With `Cn1c(=O)c2c(ncn2CCO)n(C)c1=O`, the activity change, negative = inhibition was -0.574%.

As to `Cc1cccc(Nc2ccccc2C(=O)O)c1C`, the activity change, negative = inhibition was -4.97%. As for `NCc1ccc(S(N)(=O)=O)cc1`, the activity change, negative = inhibition is -1.12% and 9.4%. Same read-out and setting: next, `Cc1c(NC(=O)c2cccnc2)c(=O)n(-c2ccccc2)n1C`: -13.6%. Consider `NC(N)=NCCN1CCCCCCC1`, for which the activity change, negative = inhibition is -13.3%. On to `OC(CCN1CCCC1)(c1ccccc1)C1CCCCC1` (stereo not given), for which the activity change, negative = inhibition was -89.4% (active). Take `CC(=O)SC[C@@H](Cc1ccccc1)C(=O)NCC(=O)OCc1ccccc1`: the activity change, negative = inhibition is -12%.

For the molecule `Cc1c(N(C)C)c(=O)n(-c2ccccc2)n1C`, the activity change, negative = inhibition was -3.81%.

For `O=C(O)CCCc1ccccc1`, the activity change, negative = inhibition is 20.3%. With `O=C(Cn1ccnc1[N+](=O)[O-])NCCO`, the activity change, negative = inhibition was -5.19%. For the molecule `Cc1cc(C)nc(NS(=O)(=O)c2ccc(N)cc2)n1`, the activity change, negative = inhibition was -2.6%. On to `Cn1c([N+](=O)[O-])cnc1COC(N)=O`, for which the activity change, negative = inhibition was -6.16% and -23.1%. Take `NS(=O)(=O)c1cc2c(cc1C(F)(F)F)NCNS2(=O)=O`: the activity change, negative = inhibition was -1.33% and 8.85%. As to `Cc1ncc(CO)c(CN)c1O`, the activity change, negative = inhibition was -0.448% [at 7.69 µM]. On the same count and under the same terms, next, `NC(N)=NS(=O)(=O)c1ccc(N)cc1`: -6.04% and -19.4%; `CC(C)=CCC/C(C)=C/CO`: 4.14% [at 7.69 µM]; `CC(=O)NS(=O)(=O)c1ccc(N)cc1`: -1.44% and -25.8%.

As for `CCN(CC)CCOC(=O)C(c1ccccc1)c1ccccc1`, the activity change, negative = inhibition was -79.3% (active). As to `Cc1c(NC(C)C)c(=O)n(-c2ccccc2)n1C`, the activity change, negative = inhibition was -8.51%.

In the case of `COc1ccc2cc(CCC(C)=O)ccc2c1`, the activity change, negative = inhibition is -1.6%.

`CN1CCCN=C1COC(=O)C(O)(c1ccccc1)C1CCCCC1` (stereo not given): the activity change, negative = inhibition is -84.1% (active). For `CCCCOC(=O)c1ccc(N)cc1`, the activity change, negative = inhibition was -8.04%.

The experiment is the same for the next values; noted with them: Jurkat NFAT-bla M1, carbachol, beta-lactamase ratio, 5 h; at 38 µM (top of the series).
`CN1C(C)(C)CCCC1(C)C`: the activity change, negative = inhibition was 7.41%.
